Assay results taken from PubChem BioAssay (EPA / NIEHS).
Inconclusive results are not listed. Activity calls are given as the source filed them. Rule for the calls, unless noted: active = hit-call score of the fitted dose curve at least 0.9, where 1 is the maximum; inactive = score below 0.9.

How the values were obtained:
[1] = biological target: human Thyroid Receptor alpha (THRa1), THRA (gene 7067) (UniProt P10827); assay: ATG_THRa1_TRANS: Attagene TRANS-FACTORIAL HepG2 Assay for human Thyroid Receptor alpha (THRa1) (AID 2283014; active = hit-call score of the fitted dose curve at least 0.9, where 1 is the maximum)
Summary of the method: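 First, HepG2 cells receive multiple GAL4-UAS reporter units and the chimeric receptor. They are then dosed for 24 h, after which RNA is reverse-transcribed, amplified, labelled, HpaI-cut and sized by capillary electrophoresis; gain relative to DMSO is scored.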

[2] = biological target: human Retinoid X Receptor beta (RXRb), RXRB (gene 6257) (UniProt P28702); assay: ATG_RXRb_TRANS: Attagene TRANS-FACTORIAL HepG2 Assay for human Retinoid X Receptor beta (RXRb) (AID 2283013; active = hit-call score of the fitted dose curve at least 0.9, where 1 is the maximum)
Summary of the method: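 Multiplexed TRANS reporter assay in HepG2; 24 h dosing; reporter mRNA by RT-PCR/CE fluorescence; gain-of-signal relative to DMSO.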

[3] = biological target: human Vitamin D Receptor (VDR), VDR (gene 7421) (UniProt P11473); assay: ATG_VDR_TRANS: Attagene TRANS-FACTORIAL HepG2 Assay for human Vitamin D Receptor (VDR) (AID 2283022; active = hit-call score of the fitted dose curve at least 0.9, where 1 is the maximum)
Summary of the method: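 Fluorescence of labelled reporter cDNA fragments, resolved by capillary electrophoresis, gives mRNA induction after 24 h treatment of HepG2 cells carrying transfected Gal4-fusion reporter units. Activity is fitted in the positive direction with DMSO as baseline.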

[4] = read-out: E-selectin (Homo sapiens) (UniProt P16581); assay: BSK_3C_Eselectin: BioMAP Diversity Plus: 3C Assay for Eselectin Biomarker Activity (AID 2283015); conditions: primary human endothelial cells (HUVEC); actives raise or lower the signal
Summary of the method: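 Human vascular endothelium from umbilical vein is exposed to test chemicals for 24 h. E-selectin levels are read by ELISA and compared with DMSO controls.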

[5] = read-out: Interleukin-1 alpha (IL1a), IL1A (gene 3552); assay: BSK_BE3C_IL1a: BioMAP Diversity Plus: BE3C Assay for Interleukin-1 alpha (IL1a) Biomarker Activity (AID 2283016); conditions: primary human bronchial epithelial cells; actives raise or lower the signal
Summary of the method: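 Cultures of primary human bronchial epithelial cells receive test chemical. After 24 h, IL-1a is quantified by ELISA, while parallel wells are fixed in TCA and SRB-stained for total protein. Changes in either direction are fitted relative to DMSO.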

[6] = read-out: Monocyte Chemoattractant Protein-1 (MCP1), CCL2 (gene 6347); assay: BSK_3C_MCP1: BioMAP Diversity Plus: 3C Assay for Monocyte Chemoattractant Protein-1 (MCP1) Biomarker Activity (AID 2283017); conditions: primary human endothelial cells (HUVEC); actives raise or lower the signal
Summary of the method: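 Endothelial cells from human umbilical vein are dosed with chemical, cultured 24 h, then assayed for MCP-1 by ELISA; both increases and decreases are modelled against DMSO controls.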

[7] = read-out: Monocyte Chemoattractant Protein-1 (MCP1), CCL2 (gene 6347); assay: BSK_4H_MCP1: BioMAP Diversity Plus: 4H Assay for Monocyte Chemoattractant Protein-1 (MCP1) Biomarker Activity (AID 2283018); conditions: primary human endothelial cells (HUVEC); actives raise or lower the signal
Summary of the method: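 Readout: MCP-1 ELISA on compound-treated HUVEC, sampled 24 h post-dosing. Baseline and negative control DMSO; bidirectional fit. Overt toxicity checked alongside by sulforhodamine B protein staining at time of biomarker measurement.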

[8] = read-out: Human Leukocyte Antigen - DR isotype (HLADR), HLA-DRA (gene 3122); assay: BSK_3C_HLADR: BioMAP Diversity Plus: 3C Assay for Human Leukocyte Antigen - DR isotype (HLADR) Biomarker Activity (AID 2283019); conditions: primary human endothelial cells (HUVEC); actives raise or lower the signal
Summary of the method: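 Endothelial cells from human umbilical vein are treated with test chemical; after 24 h, HLA-DR levels are measured by ELISA. Data are fitted in both directions using DMSO as the baseline.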

[9] = read-out: Interleukin-8 (IL8), CXCL8 (gene 3576); assay: BSK_3C_IL8: BioMAP Diversity Plus: 3C Assay for Interleukin-8 (IL8) Biomarker Activity (AID 2283020); conditions: primary human endothelial cells (HUVEC); actives raise or lower the signal
Summary of the method: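 Human vascular endothelial cells (umbilical vein) in the 3C system; IL-8 level detected by ELISA at 24 h post-dose, with DMSO as baseline.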

[10] = read-out: Monokine induced gamma interferon (MIG), CXCL9 (gene 4283); assay: BSK_3C_MIG: BioMAP Diversity Plus: 3C Assay for Monokine induced gamma interferon (MIG) Biomarker Activity (AID 2283021); conditions: primary human endothelial cells (HUVEC); actives raise or lower the signal;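 for AC50: MIG protein level measured by immunoassay in the treated endothelial cultures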
Summary of the method: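 After 24 h of treatment, human umbilical vein endothelial cultures (3C system) had their MIG biomarker level determined by ELISA, with DMSO serving as negative control.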

[11] = BSK_3C_SRB: Viability Assessment in the BioMAP Diversity Plus: 3C Assay (AID 2283023); conditions: primary human endothelial cells (HUVEC);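 note: cells read 24 h after compound dosing; fitted both ways against DMSO so a hit may be signal rise or drop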
Summary of the method: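 Cells were dosed with chemical, cultured 24 h, fixed with 10% TCA, stained with 0.1% SRB and read at 560 nm. Human umbilical vein endothelium was used; DMSO served as negative control and baseline.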

[12] = read-out: Matrix Metallopeptidase 1 (MMP1), MMP1 (gene 4312); assay: BSK_BE3C_MMP1: BioMAP Diversity Plus: BE3C Assay for Matrix Metallopeptidase 1 (MMP1) Biomarker Activity (AID 2283024); conditions: primary human bronchial epithelial cells; actives raise or lower the signal
Summary of the method: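 Dose cells, wait 24 h, run MMP1 ELISA; cells are human bronchial epithelial primaries. Both increases and decreases relative to DMSO counted.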

[13] = read-out: Pselectin, SELP (gene 6403); assay: BSK_4H_Pselectin: BioMAP Diversity Plus: 4H Assay for Pselectin Biomarker Activity (AID 2283026); conditions: primary human endothelial cells (HUVEC); actives raise or lower the signal
Summary of the method: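 Human vascular endothelium from umbilical vein; P-selectin measured by ELISA at 24 h post-dose, with cytotoxicity checked by sulforhodamine B total-protein staining in parallel cultures (0.1% SRB after 10% TCA fixation, read at 560 nm).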

[14] = BSK_4H_SRB: Viability Assessment in the BioMAP Diversity Plus: 4H Assay (AID 2283027); conditions: primary human endothelial cells (HUVEC);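 note: cells exposed to compound for 24 h before staining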;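 for AC50: curves fitted both ways versus DMSO so AC50 may be loss or gain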
Summary of the method: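 Human umbilical vein endothelial cells were dosed with chemical and, after 24 h, fixed with 10% TCA, stained with 0.1% sulforhodamine B, and read at 560 nm to give total protein as a cytotoxicity measure. Bidirectional fitting relative to DMSO control.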

[15] = read-out: Thrombomodulin, THBD (gene 7056); assay: BSK_3C_Thrombomodulin: BioMAP Diversity Plus: 3C Assay for Thrombomodulin Biomarker Activity (AID 2283029); conditions: primary human endothelial cells (HUVEC); actives raise or lower the signal
Summary of the method: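 Thrombomodulin ELISA, human primary HUVEC, 24 h post-dose; data fitted in both directions relative to DMSO.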

[16] = read-out: Urokinase-type plasminogen activator receptor (uPAR), PLAUR (gene 5329); assay: BSK_4H_uPAR: BioMAP Diversity Plus: 4H Assay for Urokinase-type plasminogen activator receptor (uPAR) Biomarker Activity (AID 2283030); conditions: primary human endothelial cells (HUVEC); actives raise or lower the signal
Summary of the method: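 Chemicals are dosed onto human vascular endothelial primary cells (umbilical vein). After 24 h, uPAR is read by ELISA. Gain or loss of signal is fitted relative to DMSO.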

[17] = BSK_3C_Vis: BioMAP Diversity Plus: 3C Assay for Morphology Visualization (AID 2283025); conditions: primary human endothelial cells (HUVEC);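 note: light microscopy image of cell morphology used as background control; cells imaged 24 h after dosing; fitted both ways so gain or loss versus DMSO counts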
Summary of the method: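 Endothelial cells from human umbilical vein were treated with test chemicals for 24 h and inspected by light microscopy for changes in cell conformation.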

Measured: AC50

Chain of E-selectin (Homo sapiens) (P16581 whole entry, looked up): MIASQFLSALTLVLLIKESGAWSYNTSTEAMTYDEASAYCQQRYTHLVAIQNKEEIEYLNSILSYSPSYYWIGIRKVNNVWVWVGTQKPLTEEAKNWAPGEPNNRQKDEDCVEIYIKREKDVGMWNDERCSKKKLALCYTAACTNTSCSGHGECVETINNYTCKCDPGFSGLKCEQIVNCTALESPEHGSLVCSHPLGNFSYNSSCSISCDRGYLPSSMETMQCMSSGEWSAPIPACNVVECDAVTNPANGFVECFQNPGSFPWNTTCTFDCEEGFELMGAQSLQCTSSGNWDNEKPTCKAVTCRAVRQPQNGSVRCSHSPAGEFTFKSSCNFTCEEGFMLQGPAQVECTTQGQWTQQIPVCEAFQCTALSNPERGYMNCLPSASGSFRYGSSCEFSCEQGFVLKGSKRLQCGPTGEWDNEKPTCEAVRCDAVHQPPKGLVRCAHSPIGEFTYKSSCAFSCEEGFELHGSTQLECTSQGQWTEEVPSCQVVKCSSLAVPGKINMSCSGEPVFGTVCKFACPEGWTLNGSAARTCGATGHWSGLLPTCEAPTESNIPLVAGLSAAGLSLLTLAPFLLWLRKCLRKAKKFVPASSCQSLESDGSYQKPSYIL
Chain of human Retinoid X Receptor beta (RXRb), RXRB (gene 6257) (P28702 whole entry, looked up): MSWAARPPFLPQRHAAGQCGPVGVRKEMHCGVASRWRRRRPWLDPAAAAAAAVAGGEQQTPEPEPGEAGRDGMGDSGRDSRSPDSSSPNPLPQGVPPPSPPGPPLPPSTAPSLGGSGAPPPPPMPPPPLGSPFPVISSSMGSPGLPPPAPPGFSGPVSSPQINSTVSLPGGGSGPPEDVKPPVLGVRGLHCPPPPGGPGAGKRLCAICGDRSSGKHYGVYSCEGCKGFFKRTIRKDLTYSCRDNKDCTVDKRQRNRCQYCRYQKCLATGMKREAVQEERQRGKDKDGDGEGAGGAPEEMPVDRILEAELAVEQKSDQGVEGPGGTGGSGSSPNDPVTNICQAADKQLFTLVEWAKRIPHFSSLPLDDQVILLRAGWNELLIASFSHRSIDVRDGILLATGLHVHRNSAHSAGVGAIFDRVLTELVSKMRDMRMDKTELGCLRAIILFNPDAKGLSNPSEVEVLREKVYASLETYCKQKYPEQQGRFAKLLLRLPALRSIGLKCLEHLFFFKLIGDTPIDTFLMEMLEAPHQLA
Chain of human Thyroid Receptor alpha (THRa1), THRA (gene 7067) (P10827 whole entry, looked up, the tested form may be a part): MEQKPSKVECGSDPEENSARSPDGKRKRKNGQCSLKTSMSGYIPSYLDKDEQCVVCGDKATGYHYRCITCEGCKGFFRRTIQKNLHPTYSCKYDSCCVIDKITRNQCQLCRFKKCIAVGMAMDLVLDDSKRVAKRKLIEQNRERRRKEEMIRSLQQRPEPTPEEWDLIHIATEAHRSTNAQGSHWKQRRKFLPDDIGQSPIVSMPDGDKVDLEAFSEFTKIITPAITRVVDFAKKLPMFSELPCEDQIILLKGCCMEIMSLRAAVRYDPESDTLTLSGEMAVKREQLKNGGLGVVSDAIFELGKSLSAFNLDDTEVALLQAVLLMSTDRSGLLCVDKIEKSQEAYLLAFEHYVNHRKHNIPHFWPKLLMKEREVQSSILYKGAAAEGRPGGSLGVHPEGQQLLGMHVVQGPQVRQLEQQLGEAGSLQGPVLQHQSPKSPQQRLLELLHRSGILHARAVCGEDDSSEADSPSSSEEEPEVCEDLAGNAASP
Chain of human Vitamin D Receptor (VDR), VDR (gene 7421) (P11473 whole entry, looked up, the tested form may be a part): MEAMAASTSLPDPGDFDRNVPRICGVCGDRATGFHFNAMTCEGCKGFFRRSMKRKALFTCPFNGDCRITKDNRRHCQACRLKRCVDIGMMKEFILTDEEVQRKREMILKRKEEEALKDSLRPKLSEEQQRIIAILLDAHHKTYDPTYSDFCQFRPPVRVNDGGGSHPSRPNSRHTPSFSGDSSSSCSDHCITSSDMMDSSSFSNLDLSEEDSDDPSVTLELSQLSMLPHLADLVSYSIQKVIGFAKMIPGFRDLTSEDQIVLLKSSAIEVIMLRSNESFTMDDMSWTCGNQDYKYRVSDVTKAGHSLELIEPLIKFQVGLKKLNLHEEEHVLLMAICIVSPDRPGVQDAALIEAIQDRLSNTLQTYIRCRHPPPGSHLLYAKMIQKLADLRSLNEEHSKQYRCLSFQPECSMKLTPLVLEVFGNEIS

CC(C)(CO)[N+](=O)[O-]
inactive: [1]

CCCCCCCCCCC(CO)CCCCCCCC (configuration not stated)
inactive: [1]

CCCCCCCCCCCCCCCC(=O)O
inactive: [2] | [3]

OCc1cccnc1
inactive: [1]

C[C@H]1C[C@@H]2[C@H]([C@@H](O)C[C@@]3(C)[C@H]2CC[C@]3(O)C(=O)CO)[C@@]2(C)C=CC(=O)C=C12
not listed: [1] | [3] | [17]
inactive: all other assays above

O=C(COc1ccc(Cl)cc1)N1CCN(Cc2ccc3c(c2)OCO3)CC1
inactive: [2] | [1] | [3]

CC1(C)C(=O)N(Br)C(=O)N1Cl
inactive: [1]

CCCCCCCCCCCCN(CCCCCCCCCCCC)CCCCCCCCCCCC
inactive: [2] | [1]

CC(C)(C)NC(N)=O
inactive: [2] | [1] | [3]

CC(C)=CCCC(C)CC=O (configuration not stated)
inactive: [2] | [1] | [3]

O=C1OC2(c3cc(Br)c(O)c(Br)c3Oc3c2cc(Br)c(O)c3Br)c2c(Cl)c(Cl)c(Cl)c(Cl)c21
active: [4] 5.06 µM | [5] 967 nM | [6] 4.82 µM | [7] 1.57 µM | [8] 2.68 µM | [9] 13.2 µM | [10] 16.3 µM | [11] 3.57 µM | [12] 546 nM | [17] 8.63 µM | [13] 2.19 µM | [14] 3.51 µM | [15] 13.2 µM | [16] 1.34 µM
inactive: [3]

O=[N+]([O-])c1ccc(Nc2ccc(Nc3ccccc3)c(S(=O)(=O)O)c2)c([N+](=O)[O-])c1
inactive: [3]
